# Source: PubChem (several laboratories)
# SMARCA2 activ: increases SMARCA2 function in MMTV reporter cells; MG213 cells, MMTV-luciferase reporter, dexamethasone, overnight; activation, % at 9.1 µM; hit rate 1% among 370,000; AID 652017; in the data active = activation above about 7.8%;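 note: 0% = vehicle wells and 100% = reference activator wells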
# Gli-Sufu antag: blocks Gli-Sufu signaling in a luciferase reporter. Sufu-KO-LIGHT fibroblasts, Gli luciferase reporter luminescence. inhibition, % at 5 µM. hit rate 0.74% among 340,000. AID 588413;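 active = inhibition above about 55%, limit read from the data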;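 note: 0% = DMSO-treated cells and 100% = wells with medium but no cells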
# esBAF inh: SWI/SNF esBAF complex inhibition. reporter increase, % at 12.5 µM. hit rate 2% among 350,000. mouse ES cells, Bmi1-luciferase knock-in reporter, 24 h; 100% = twice the neutral-well signal; in the data active = activation above about 40%;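 note: 0% = median of the plate's neutral control wells and 100% = double that signal; a rise in the Bmi1 reporter signal indicates esBAF inhibition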
# 697 NFkB inh: inhibitors of the PMA/ionomycin-induced NF-kB reporter in 697 B cells; 697 B-cell NF-kB luciferase reporter, 16 h; inhibition, % at 4 µM; hit rate 0.33% among 330,000; in the data active = inhibition above about 35%
# Jurkat NFkB inh: lowers PMA/ionomycin-induced NF-kB signal in Jurkat cells; PMA/ionomycin-induced NF-kB luciferase reporter, luminescence; inhibition, % at 4 µM; hit rate 0.53% among 330,000; in the data active = inhibition above about 50%
# Jurkat NFkB conf: inhibitors of the PMA/ionomycin-induced NF-kB reporter in Jurkat cells, retest. shares compounds with Jurkat NFkB inh. Jurkat NF-kB luciferase, 16 h. inhibition, % at 4 µM. hit rate 27% among 2,700. AID 435020;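 active = inhibition reaching about 45% at 4 µM in either replicate, limit read from the data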;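 note: plate controls were PMA/ionomycin stimulated DMSO wells for no effect and unstimulated DMSO wells for full effect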
# Starred values were filed as active, the others as inactive; x = no result shown. The list is not random: actives were taken first. Their share in the collection is about 3.3%.
SMILES,SMARCA2 activ,Gli-Sufu antag,esBAF inh,697 NFkB inh,Jurkat NFkB inh,Jurkat NFkB conf
O=C(Nc1ccc(F)cc1F)N1CCCN(c2ccc(C(F)(F)F)cn2)CC1,-4.3,7.2,-5.7,-31.9,-3.5,x
O=C(NCC[C@H]1CC[C@H](NS(=O)(=O)c2cccc(F)c2)[C@@H](CO)O1)Nc1cc(F)ccc1F,x,x,6.9,x,x,x
CO[C@H]1CN(C)C(=O)c2cc(NC(=O)c3cnccn3)ccc2OC[C@@H](C)N(C(C)=O)C[C@H]1C,x,x,-2.2,x,x,x
COc1ccc(C(=O)c2coc3ccc(O)cc23)cc1,1.9,0.1,-7.5,-235.3,-128.2,x
Clc1ccc(-c2ccn[nH]2)cc1,-2.5,-11.8,x,-5.0,-11.0,x
O=C(Cn1cnc2ccccc2c1=O)NCCC(=O)Nc1ccc2c(c1)OCCO2,-3.0,3.1,-11.2,17.1,-4.9,x
COc1cccc(N/C(N)=N/c2nc(CSc3ccccn3)cc(=O)[nH]2)c1,x,x,x,-44.6,57.9*,56.1*
c1ccc(-c2nnc(-c3ccccn3)nn2)nc1,7.3,-104.0,x,-107.7,-75.2,x
CC(C)(C)c1ccc(S(=O)(=O)Nc2ccc(C(O)(C(F)(F)F)C(F)(F)F)cc2)cc1,-3.4,x,9.2,x,x,x
COCc1c(C(=O)N/N=C(/C)c2ccc(OCc3ccccc3)cc2)nnn1-c1nonc1N,1.2,-25.7,25.1,-130.2,-40.8,x
CCOC(=O)CSc1nc2cc(OC)ccc2cc1C#N,3.7,0.6,32.7,-190.3,-206.7,-88.2
Cn1ncc2c(N3CCN(c4ccc(Cl)c(Cl)c4)CC3)ncnc21,-2.6,-172.0,x,32.2,58.8*,60.4*
Cc1ccc(-c2ccc(/C=C/C(=O)c3ccccc3)o2)cc1,0.3,-23.3,x,-38.6,-5.5,x
C[C@@H]1CCCCO[C@@H](CN(C)CC2CC2)[C@H](C)CN([C@@H](C)CO)C(=O)c2cc(NS(=O)(=O)c3ccc(Cl)cc3)ccc2O1,x,x,0.2,x,x,x
Cc1ccc(C)c(OCc2nnc(N)s2)c1,1.5,-1.8,x,17.6,6.1,x
COc1ccc(CN(C)C[C@H]2OCCCC[C@@H](C)Oc3ccc(NS(=O)(=O)c4ccc(F)cc4)cc3C(=O)N([C@H](C)CO)C[C@H]2C)cc1,x,x,2.5,x,x,x
CCc1cc(C(=O)NC2CCCc3c2cnn3-c2cccc(C)c2C)n(C)n1 (stereo not given),-5.3,82.5*,x,34.6,78.8*,76.5*
C/C(=N\Nc1cccc2cccnc12)c1ccc[nH]1,7.4,-117.3,47.2*,-146.8,-215.7,-1.6
Cc1ccc2nc3sc(C(=O)N4CCOCC4)c(N)c3cc2c1,0.6,6.2,-77.4,13.1,-6.0,x
Cc1cccn2cc(-c3ccc(Cl)cc3)nc12,0.4,-118.6,x,-240.7,-194.4,-110.8
COc1cc(OC)c(C2=NOC(C(=O)NCc3cccnc3)C2)cc1Cl (stereo not given),-0.5,-11.2,-7.3,-8.5,28.6,x
CCOC(=O)CSc1nc2cc(C)ccc2cc1C#N,3.6,-11.2,44.3*,-118.7,-156.4,-88.6
CCC(=O)N[C@H]1C=C[C@@H](CC(=O)NCc2ccccc2F)O[C@@H]1CO,x,x,-0.8,x,x,x
Fc1ccc(-n2nnc(-c3ccccc3)n2)cc1,0.1,-2.8,1.5,3.3,11.5,x
Cc1c(C(=O)N/N=C/c2ccc(N(C)C)cc2)[nH]c2ccc(Cl)cc12,-1.6,27.5,x,13.0,50.4*,0.1
SMILES,SMARCA2 activ,Gli-Sufu antag,esBAF inh,697 NFkB inh,Jurkat NFkB inh,Jurkat NFkB conf
Cc1ccc(S(=O)(=O)N(C)C[C@H]2Oc3c(NS(=O)(=O)c4cn(C)cn4)cccc3C(=O)N([C@H](C)CO)C[C@@H]2C)cc1,x,x,-5.3,x,x,x
O=C(Nc1cccc2ccccc12)OC1C=CS(=O)(=O)C1 (stereo not given),-2.2,2.0,-25.2,-45.5,89.6*,64.8*
CCc1ccc(-c2cc(C(=O)N/N=C/c3c[nH]c4ccccc34)[nH]n2)cc1,-1.5,-30.4,-2.9,-46.6,59.6*,-11.0
CCOc1ccc2c(c1)C(C)=CC(C)(C)N2S(=O)(=O)c1ccc(NC(C)=O)cc1,-1.5,65.3*,-15.9,-155.6,55.7*,58.2*
Cc1noc(C)c1COc1ccc(C(=O)NNC(=O)c2ccccc2F)cc1,x,-14.9,-4.5,-49.7,56.1*,45.1
O=S1(=O)C=C(Sc2nnc(-c3ccccc3)o2)c2ccccc21,x,-2.5,-79.3,-43.7,89.5*,65.2*
O=C(C[C@@H]1CC[C@H]2[C@@H](COC[C@@H](O)CN2CCc2ccccc2)O1)NCc1ccc(F)cc1,x,x,2.5,x,x,x
CC=Cc1ccc2n(c1=O)C[C@@H]1[C@@H](CO)[C@H](C(=O)NCC3CC3)N(Cc3ccccn3)[C@H]21 (mixture of isomers),x,x,-2.9,x,x,x
